# PubChem BioAssay (Tox21)
# Results filed as inconclusive are left out. A number with no mark means an inactive call. Active and inactive are the calls of the source. The call rests on the fitted dose curve; in most records, active means well fitted curve in the direction sought with a large enough effect in the repeat runs; inconclusive means weak or mixed curves; inactive means no such curve, though single readings can be large; an effect the other way counts as inactive or inconclusive.
# Assay: qHTS assay to identify small molecule antagonists of the thyroid receptor (TR) signaling pathway - cell viability counter screen (AID 743064); further: nearly all actives have a fitted effect of over 50% in size
# Details: GH3.TRE-Luc viability, CellTiter-Fluor, 24 h; series mostly up to 70.3 µM; activity change, negative = cytotoxic: at the top concentration
# In short: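 In rat pituitary GH3.TRE-Luc reporter cells co-exposed to compound and 1 nM T3 for 23.5 h, cytotoxicity was assessed with CellTiter-Fluor in the same wells, read by fluorescence.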
# On the % scale 0 is the no-effect control and ±100 the full control effect.
Compound,"activity change, negative = cytotoxic",Potency
O=C(O)CCC(=O)OC[C@@H](NC(=O)C(Cl)Cl)[C@H](O)c1ccc([N+](=O)[O-])cc1,17.9%,
Cc1ccc(Cl)cc1N,3.14% [at 95 µM],
O=C(O)c1ccc(O)cc1O,0.884% [at 95 µM],
CC(CN(CCN(CC(C)OCCO)CC(C)OCCO)CC(C)OCCO)OCCO (centres undefined),7.3% [at 95 µM],
CCC1CCC(CCC(=O)O)C1 (centres undefined),7.51% [at 95 µM],
C1=CCC2CC=CC2C1 (centres undefined),2.75%,
O=C1OC[C@H](Cc2cccc(O)c2)[C@H]1Cc1cccc(O)c1,5.59% [at 32.5 µM],
O=C1CC[C@@H](C(=O)O)N1,16.9%,
Nc1ccc(S(=O)(=O)NCc2ccccc2)cc1,-1.25%,
CC(=O)C(C)=O,-0.458% [at 95 µM],
O=C(O)CCCc1c[nH]c2ccccc12,4.82%,
CCCCCC,12.1%,
CC1CCC(C(C)CS)CC1S (centres undefined),3.52%,
CC1=CC[C@@]23C[C@@H]1C(C)(C)[C@@H]2CC[C@H]3C,-5.5%,
COc1cc(S(=O)(=O)Nc2ccccc2)c(OC)cc1N,-5.72%,
CCCCCCOC(=O)CCCCC,28.9%,
COc1ccc(C)cc1,22.4%,
COc1ccc(N)c([N+](=O)[O-])c1,10.4%,
COC(CC(C)CCCC(C)(C)O)OC (centres undefined),11.2%,

Compound,"activity change, negative = cytotoxic",Potency
CC(=O)OCC(=O)[C@@]1(OC(C)=O)[C@@H](C)C[C@H]2[C@@H]3C[C@H](F)C4=CC(=O)C=C[C@]4(C)[C@@]3(F)[C@@H](O)C[C@@]21C,19.1%,
CNCc1ccc(NC(=O)c2c[nH]c3c2C(=O)CCC3)cc1,1.88%,
COC(OC)OC,9.1%,
CC(C)COC(=O)c1ccc(O)cc1,-9.35%,
CCCCCCCCCCCCCOC(=O)CCSCCC(=O)OCCCCCCCCCCCCC,3.22% [at 32.5 µM],
Nc1ccc(F)cc1,-0.746% [at 95 µM],
C=Cc1ccc(OC(C)=O)cc1,-2.01%,
CSSc1ccoc1C,-14.6%,
CC(C)Cc1ccc(CC(=O)O)cc1,13.7%,
CCN(CC)c1ccc(C(=C2C=CC(=[N+](CC)CC)C=C2)c2ccc(S(=O)(=O)O)cc2S(=O)(=O)[O-])cc1,-24.7%,
Cc1c[nH]c2ccccc12,16%,
CC(=O)OCC1=C(C(=O)O)N2C(=O)[C@@H](NC(=O)CSc3ccncc3)[C@H]2SC1,-1.98%,
CC(=O)NCCO,-2.14%,
O=C(O)CN1C(=O)c2cccc3cccc(c23)C1=O,15.1%,
CC(C(=O)O)c1ccc(C(=O)c2cccs2)cc1 (centres undefined),20.4% [at 32.5 µM],
CCCCCCC(CO)CCCC (centres undefined),0.0751%,
CC[C@H]1OC(=O)[C@H](C)[C@@H](O[C@H]2C[C@@](C)(OC)[C@@H](O)[C@H](C)O2)[C@H](C)[C@@H](O[C@@H]2O[C@H](C)C[C@H](N(C)C)[C@H]2O)[C@](C)(O)C[C@@H](C)C(=O)[C@H](C)[C@@H](O)[C@]1(C)O,,inactive
CC1CCCO1 (centres undefined),-1.81%,

# Assay: qHTS assay to identify small molecule antagonists of the thyroid receptor (TR) signaling pathway (AID 743065); further: nearly all actives have a fitted effect of over 55% in size; further: potency means the concentration at half of the fitted maximal effect
# Details: GH3.TRE-Luc, T3-stimulated luciferase inhibition, 23.5 h; series mostly up to 70.3 µM; activity, negative = inhibition: at the top concentration
# In short: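 GH3.TRE-Luc rat pituitary cells carrying two TR response elements driving luciferase were plated for 4 h, given compound plus 1 nM T3 (final), and incubated 23.5 h at 37 C. ONE-Glo luminescence measured reporter inhibition; CellTiter-Fluor fluorescence tracked cytotoxicity.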
Compound,"activity, negative = inhibition",Potency
O=C(O)CCC(=O)OC[C@@H](NC(=O)C(Cl)Cl)[C@H](O)c1ccc([N+](=O)[O-])cc1,3.95%,
Cc1ccc(Cl)cc1N,-1.42% [at 95 µM],
O=C(O)c1ccc(O)cc1O,-2.09% [at 95 µM],
CC(CN(CCN(CC(C)OCCO)CC(C)OCCO)CC(C)OCCO)OCCO (centres undefined),-7.19% [at 95 µM],
CCC1CCC(CCC(=O)O)C1 (centres undefined),13.1% [at 95 µM],
C1=CCC2CC=CC2C1 (centres undefined),1.69%,
O=C1OC[C@H](Cc2cccc(O)c2)[C@H]1Cc1cccc(O)c1,-11% [at 32.5 µM],
O=C1CC[C@@H](C(=O)O)N1,0.0129%,
Nc1ccc(S(=O)(=O)NCc2ccccc2)cc1,1.95%,
CC(=O)C(C)=O,-2.67% [at 95 µM],
O=C(O)CCCc1c[nH]c2ccccc12,-4.28%,
CCCCCC,4.18%,
CC1CCC(C(C)CS)CC1S (centres undefined),2%,
CC1=CC[C@@]23C[C@@H]1C(C)(C)[C@@H]2CC[C@H]3C,-5.67%,
COc1cc(S(=O)(=O)Nc2ccccc2)c(OC)cc1N,0.962%,
CCCCCCOC(=O)CCCCC,27%,
COc1ccc(C)cc1,0%,
COc1ccc(N)c([N+](=O)[O-])c1,19.3%,
COC(CC(C)CCCC(C)(C)O)OC (centres undefined),-0.0269%,

Compound,"activity, negative = inhibition",Potency
CC(=O)OCC(=O)[C@@]1(OC(C)=O)[C@@H](C)C[C@H]2[C@@H]3C[C@H](F)C4=CC(=O)C=C[C@]4(C)[C@@]3(F)[C@@H](O)C[C@@]21C,2.32%,
CNCc1ccc(NC(=O)c2c[nH]c3c2C(=O)CCC3)cc1,-12%,
COC(OC)OC,2.79%,
CC(C)COC(=O)c1ccc(O)cc1,-17.4%,
CCCCCCCCCCCCCOC(=O)CCSCCC(=O)OCCCCCCCCCCCCC,4.14% [at 32.5 µM],
Nc1ccc(F)cc1,-6.79% [at 95 µM],
C=Cc1ccc(OC(C)=O)cc1,0%,
CSSc1ccoc1C,8.79%,
CC(C)Cc1ccc(CC(=O)O)cc1,0.864%,
CCN(CC)c1ccc(C(=C2C=CC(=[N+](CC)CC)C=C2)c2ccc(S(=O)(=O)O)cc2S(=O)(=O)[O-])cc1,,19.3 µM (active)
Cc1c[nH]c2ccccc12,3.16%,
CC(=O)OCC1=C(C(=O)O)N2C(=O)[C@@H](NC(=O)CSc3ccncc3)[C@H]2SC1,0.37%,
CC(=O)NCCO,-0.788%,
O=C(O)CN1C(=O)c2cccc3cccc(c23)C1=O,1.07%,
CC(C(=O)O)c1ccc(C(=O)c2cccs2)cc1 (centres undefined),6.36% [at 32.5 µM],
CCCCCCC(CO)CCCC (centres undefined),6.58%,
CC[C@H]1OC(=O)[C@H](C)[C@@H](O[C@H]2C[C@@](C)(OC)[C@@H](O)[C@H](C)O2)[C@H](C)[C@@H](O[C@@H]2O[C@H](C)C[C@H](N(C)C)[C@H]2O)[C@](C)(O)C[C@@H](C)C(=O)[C@H](C)[C@@H](O)[C@]1(C)O,,inactive
CC1CCCO1 (centres undefined),-1.24%,
